Measured potencies and affinities stand elsewhere. Activity calls are given as the source filed them.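 Rule for the calls: active = cell killing with a fitted half-maximal concentration at most twice the top valid dose tried; inconclusive = flat fit between -70 and -30 percent, or an invalid fit; inactive = the rest.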
test: A549 cell cytotoxicity, dose response, cytotoxicity control, CellTiter-Glo luminescence, dry powder, set 5 (AID 743158); conditions: A549 viability, CellTiter-Glo ATP luminescence, 72 h; series mostly up to 26 µM

| Compound | outcome |
| --- | --- |
| S=c1[nH]c2ccccc2n1CCOc1ccccc1 | inactive |
| S=c1[nH]c2ccccc2n1CCOc1ccc(Cl)cc1 | inactive |
| Cc1ccc(C(C)C)c(OCCn2c(=S)[nH]c3ccccc32)c1 | inactive |
| c1ccc(OCCn2cnc3ccccc32)cc1 | inactive |
| Cc1ccc(OCCn2c(=S)[nH]c3ccccc32)cc1 | inactive |
| Cc1ccc2c(c1)[nH]c(=S)n2CCOc1ccccc1 | inactive |
| CCOC(=O)c1c(-c2ccc(F)cc2)csc1NC(=O)CN1CCN(C)CC1 | inactive |
| Cc1ccc(OCCn2c(=S)[nH]c3ccccc32)c(C(C)C)c1 | inactive |

Source: PubChem BioAssay AID743158 (Broad Institute, 2013)
